Here are results for 24 compounds from PubChem BioAssay (NCATS).

SMILES strings stand for the structures. Values joined by “and” are separate entries in the source; they are usually repeats but may differ in a detail not shown here. Equal values may be shown once. Results filed as inconclusive are left out. A number with no mark means an inactive call. Active and inactive are the calls of the source. Calls follow the shape of the dose curve; as a rule, active = well fitted curve in the direction sought with a large enough effect; inconclusive = small, poorly fitted or top-dose-only effect, or another doubt; inactive = no such curve, though single readings can be large; an effect the other way counts as inactive or inconclusive.

A short description of assay [1]: Drug repurposing screens with cells derived from glioblastoma tumor samples (AID 1345199). Also: nearly all actives have a fitted effect of over 40% in size. Also: potency is read from the fitted curve at half-maximal effect. The conditions noted are these: GBM patient neurospheres viability, ATP luminescence, 48 h. A digest of the protocol: (§1)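 Four patient lines of CD133+ GBM neurospheres were screened at several concentrations; hits were retested in those lines plus three slower-growing GBM lines, using 48-hour treatment and ATP-based viability.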

Assay [2] relates to HeLa. As to the kind of experiment: Primary qHTS to identify gynecologic anti-cancer compounds using libraries of approved drugs and bioactive compounds (AID 1345084). Also: nearly all actives have a fitted effect of over 55% in size. The conditions noted are these: Gynecologic cancer cell panel viability, ATPlite luminescence, 48 h; series mostly up to 57.5 µM. A digest of the protocol: (§2)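 In this quantitative HTS, cell killing is estimated from loss of ATP-dependent luciferase light. Cells see five compound concentrations over a 48 h exposure.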

Assay [3] relates to Hek293T. Described as above. The conditions noted are these: Gynecologic cancer cell panel viability, ATPlite luminescence, 48 h, control line for the selectivity index; series mostly up to 57.5 µM. A digest of the protocol: as §2
(Cellular ATP, detected with luciferase, serves as a proxy for viable cell number.)

Assay [4] has as its system JEG-3. The description is as above. Particulars: Gynecologic cancer cell panel viability, ATPlite luminescence, 48 h; series mostly up to 57.5 µM. A digest of the protocol:
as §2

Assay [5] relates to OV90. The assay is described as above. The conditions noted are these: Gynecologic cancer cell panel viability, ATPlite luminescence, 48 h; series mostly up to 57.5 µM. A digest of the protocol: as §2
The subject of assay [6] is PA-1. The description is as above. The conditions noted are these: Gynecologic cancer cell panel viability, ATPlite luminescence, 48 h; series mostly up to 57.5 µM. A digest of the protocol: as §2
In assay [7] the test system is SKOV3. The assay is described as above. Particulars: Gynecologic cancer cell panel viability, ATPlite luminescence, 48 h; series mostly up to 57.5 µM. A digest of the protocol: as §2
The subject of assay [8] is Tov-21-G. The assay is described as above. The conditions noted are these: Gynecologic cancer cell panel viability, ATPlite luminescence, 48 h; series mostly up to 57.5 µM. An outline of the steps: as §2
In assay [9] the test system is Tov112D. Described as above. The conditions noted are these: Gynecologic cancer cell panel viability, ATPlite luminescence, 48 h; series mostly up to 57.5 µM. An outline of the steps:
as §2

The test system of assay [10] is astro (control astrocytes). Description: Drug repurposing screens with cells derived from glioblastoma tumor samples (AID 1345199). Also: nearly all actives have a fitted effect of over 40% in size. Also: potency is read from the fitted curve at half-maximal effect. The conditions noted are these: viability, ATP luminescence, 48 h; series mostly up to 45.9 µM. A digest of the protocol: as §1
Setting [11] is: at 46 µM (top of the series), tumour line A.
Where [12] appears, read: at 91.6 µM (top of the series), tumour line B.
[13] abbreviates: at 108 µM (top of the series), tumour line B.
Where [14] appears, read: at 108 µM (top of the series), tumour line D.
[15] abbreviates: at 91.6 µM (top of the series), tumour line A.
[16] abbreviates: at 45.9 µM (top of the series), tumour line B.
[17] abbreviates: at 45.9 µM (top of the series), tumour line D.
% is scaled to controls: 0 for no effect and ±100 for the full control effect.

Consider `COc1c2c(cc3c1OCO3)CCN(C)C2`, for which the activity, negative = cell killing is -1.01% in [1] (at 21.2 µM (top of the series), tumour line B) and -13.1% in [1] (at 21.2 µM (top of the series), tumour line D).
In the case of `[N-]=[N+]=CC(=O)OC[C@H](N)C(=O)O`, the activity, negative = cell killing in assay [1] (setting [11]) is -24.5%.
For the compound `CC(Cc1ccccc1)NCCn1cnc2c1c(=O)n(C)c(=O)n2C` (stereo not given), in [1] (setting [12]), the activity, negative = cell killing was -19.2%.
For the compound `COc1cc(CCN)cc(OC)c1OC`, the activity, negative = cell killing in assay [1] (setting [13]) was -15.3%; in assay [1] (setting [14]), 5.13%.
As for `CCN[C@@H](C)Cc1ccccc1`, the activity, negative = cell killing was -6.22% in [1] (setting [13]) and -20.9% in assay [1] (setting [14]).
With `CN1CCC(O)(c2ccc(F)cc2)C(C(=O)c2ccc(F)cc2)C1` (stereo not given), the Potency in [1] (tumour line B) is 28.2 µM (active).
As for `CN(C)CCc1c[nH]c2cccc(OP(=O)(O)O)c12`, the activity, negative = cell killing in assay [1] (setting [15]) is -30.1%.
Same read-out and setting: next, `CN1CC[C@]23c4c5ccc(O)c4O[C@H]2[C@@H](O)CC[C@H]3[C@H]1C5`: -29.5%.
Regarding `c1ccc(CN2CCNCC2)cc1`, the activity, negative = cell killing in assay [1] (at 194 µM (top of the series), tumour line B) is 7.52%; in assay [1] (at 194 µM (top of the series), tumour line D) it was -7.34%.
Consider `CC(NC(C)(C)C)C(=O)c1cccc(Cl)c1` (stereo not given), for which the Potency entry in assay [2], in [5], in assay [6], in assay [8], in assay [9] and in assay [10] was “inactive” throughout. Besides, the outcome in [3], in [4] and in assay [7] was inactive. For the same compound, the activity, negative = cell killing in assay [1] (setting [16]) was -9.74%; in assay [1] (setting [17]), 3.9%.
In the case of `C[C@]12CC[C@@H]3c4ccc(OC(=O)N(CCCl)CCCl)cc4CC[C@H]3[C@@H]1CC[C@@H]2OP(=O)(O)O`, the Potency entry in assay [2], in assay [5], in [6], in [8] and in assay [9] was “inactive” in each case. In addition, the compound was called inactive in [3], in [4] and in assay [7]. In addition, the results for the activity, negative = cell killing in assay [1] (setting [16]) and in assay [1] (setting [17]) were -5.05% and -6.53%, respectively. For the same compound, the Potency in assay [10] was 10 µM (active).
In the case of `O=C1c2ccccc2C(=O)c2ccccc21`, the Potency entry in assay [2], in [5], in assay [6], in assay [8], in assay [9] and in assay [10] was “inactive” each time. The call in assay [3], in assay [4] and in assay [7] was inactive. The activity, negative = cell killing in assay [1] (setting [16]) was 4.04%; in assay [1] (setting [17]), -17.8%.
Regarding `O=C(CCCN1CCC2(CC1)C(=O)NCN2c1ccccc1)c1ccc(F)cc1`, the Potency result in assay [2], in assay [6], in assay [8], in assay [9] and in assay [10] was “inactive” in each case. Moreover, the compound was classed as inactive in assay [3], in assay [4] and in assay [7]. The Potency in assay [1] (tumour line A) is 2.24 µM (active); in [1] (tumour line D), 12.6 µM (active).
`CC(C)N(CCC(C(N)=O)(c1ccccc1)c1ccccn1)C(C)C` (stereo not given): the Potency entry in assay [2], in assay [5], in [6], in [8], in assay [9] and in [10] was “inactive” each time. The call in assay [3], in [4] and in assay [7] was inactive. Also, the activity, negative = cell killing is -20.9% in assay [1] (setting [16]) and 4.58% in assay [1] (setting [17]).
In the case of `Nc1ccc([As](=O)(O)O)cc1`, the Potency entry in assay [2], in [5], in assay [6], in assay [8] and in [9] was “inactive” in each case. Further, the compound was called inactive in assay [3] and in assay [4]. Also, the activity, negative = cell killing in assay [1] (setting [16]) was -5.35%; in assay [1] (setting [17]), -5.12%; in assay [1] (setting [11]) it was -21.8%.
Turning to `CNCC(=O)c1ccc(O)c(O)c1`, the Potency entry in [2], in assay [5], in assay [6], in assay [8], in assay [9] and in assay [10] was “inactive” each time. The result in [3], in assay [4] and in assay [7] was inactive. Further, the activity, negative = cell killing was -11.2% in [1] (setting [16]) and -3.6% in [1] (setting [17]).
As to `CC(C)(C)NCC(O)c1ccccc1Cl` (stereo not given), the Potency result in assay [2], in assay [6], in assay [8], in assay [9] and in assay [10] was “inactive” each time. Also, the compound was classed as inactive in [3], in assay [4] and in [7]. For the same compound, the activity, negative = cell killing in assay [1] (setting [16]) was -9.73%; in assay [1] (setting [17]) it was -4.92%.
`COc1cccc(C(=O)CCN[C@@H](C)[C@H](O)c2ccccc2)c1`: the Potency entry in assay [2], in assay [6], in [8] and in [9] was “inactive” each time. Besides, the compound was classed as inactive in assay [3], in assay [4] and in assay [7]. The Potency in assay [1] (tumour line A) is 28.2 µM (active); in assay [1] (tumour line B), 22.4 µM (active); in assay [1] (tumour line D), 22.4 µM (active).
Consider `COc1cc(OC)c(OC)cc1C=O`, for which the Potency result in assay [2], in [5], in assay [6], in assay [8], in assay [9] and in assay [10] was “inactive” each time. Moreover, the compound was classed as inactive in assay [3], in assay [4] and in assay [7]. Besides, the activity, negative = cell killing in assay [1] (setting [12]) was -6.05%.
With `Oc1ccc(Cl)cc1`, the Potency entry in assay [2], in assay [5], in [6], in assay [8] and in assay [9] was “inactive” each time. Moreover, the compound was classed as inactive in assay [3] and in [4]. Also, the activity, negative = cell killing in [1] (setting [16]) was -7.37%; in assay [1] (setting [17]), -24.9%; in assay [1] (setting [11]), -26.5%.
Consider `CCN[C@@H](C)Cc1cccc(C(F)(F)F)c1`, for which the Potency result in assay [2], in assay [5], in [6], in assay [8], in [9] and in assay [10] was “inactive” in each case. For the same compound, the call in assay [3], in [4] and in assay [7] was inactive. The activity, negative = cell killing is 2.77% in assay [1] (setting [12]) and -1.09% in assay [1] (at 91.6 µM (top of the series), tumour line D).
Take `CN1C(=O)CCS(=O)(=O)C1c1ccc(Cl)cc1` (stereo not given): the Potency result in [2], in assay [5], in [6], in assay [8], in assay [9] and in [10] was “inactive” throughout. The compound was called inactive in assay [3] and in assay [4]. Further, the activity, negative = cell killing in [1] (setting [16]) is -12.1% and -22.6%; in assay [1] (setting [17]) it was -13.6% and -16.2%; in [1] (setting [11]) it was -23.1% and -4.54%.
Turning to `NC(=O)CS(=O)C(c1ccccc1)c1ccccc1` (stereo not given), the Potency result in assay [2], in [6], in [8] and in assay [9] was “inactive” throughout. The outcome in assay [3], in [4] and in [7] was inactive. The figures for the activity, negative = cell killing in assay [1] (setting [16]), in [1] (setting [17]) and in [1] (setting [11]) were -12.2%, -18.4% and -9.02%, respectively.
For the compound `Nc1ccccc1C(=O)O`, the Potency entry in assay [2], in assay [5], in [6], in assay [8] and in assay [9] was “inactive” each time. The result in assay [3] and in [4] was inactive. Further, the activity, negative = cell killing in assay [1] (setting [16]) was 2.36%; in assay [1] (setting [17]), -8.9%; in [1] (setting [11]) it was -2.87%.
